A selection: hits, their analogues and other compounds. The true share with any hit is near 6%.
Sfp PPTase inh = qHTS Assay for Inhibitors of Bacillus subtilis Sfp phosphopantetheinyl transferase (PPTase). Biochemical Sfp PPTase activity, qHTS. 3.5% of 310,000 active. Potency, µM, without a hit: largest response in the series, negative = inhibition, usual class: inhibitors;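 note: the enzyme is Sfp with the accession as filed and its product quenches rhodamine fluorescence; 0% = enzyme reaction without inhibitor and -100% = no enzyme wells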
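After 15 min at room temperature with compound, 15 nM Sfp received 5 uM rhodamine-CoA plus 12.5 uM BHQ-2-ybbR (50 mM Hepes pH 7.6, 10 mM MgCl2). Rate came from the fluorescence difference over 30 min, ex 525/em 598 nm.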
Tau fibril FP = qHTS for Inhibitors of Tau Fibril Formation, Fluorescence Polarization; Microtubule-associated protein tau (Homo sapiens), P10636; K18 P301L tau heparin fibrillization, Alexa594 FP, 6 h; Potency, µM (highest dose often 57.7 µM), inactives show at the highest dose activity, negative = inhibition, hits mostly inhibitors; 0.39% of 280,000 active; note: nearly all actives have a fitted effect of over 55% in size
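Compound effects on tau fibrillization are measured by Alexa 594 fluorescence polarization (ex 555, em 632 nm). K18 P301L tau is used at 15 uM with 0.24 uM labeled tracer, and 20 uM heparin induces aggregation over 6 hr at 37 C.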
PLK1 PBD inh = qHTS for Inhibitors of PLK1-PDB (polo-like kinase 1 - polo-box domain): Primary Screen. Plk1 PBD binding of FITC phosphopeptide, fluorescence polarization. 2.8% of 360,000 active. Potency, µM, without a hit: max response, negative = inhibition, most hits filed as inhibitors; note: series mostly up to about 57 µM; nearly all actives have a fitted effect of over 65% in size
Target sequence (P53350 whole entry, looked up, the tested form may be a part): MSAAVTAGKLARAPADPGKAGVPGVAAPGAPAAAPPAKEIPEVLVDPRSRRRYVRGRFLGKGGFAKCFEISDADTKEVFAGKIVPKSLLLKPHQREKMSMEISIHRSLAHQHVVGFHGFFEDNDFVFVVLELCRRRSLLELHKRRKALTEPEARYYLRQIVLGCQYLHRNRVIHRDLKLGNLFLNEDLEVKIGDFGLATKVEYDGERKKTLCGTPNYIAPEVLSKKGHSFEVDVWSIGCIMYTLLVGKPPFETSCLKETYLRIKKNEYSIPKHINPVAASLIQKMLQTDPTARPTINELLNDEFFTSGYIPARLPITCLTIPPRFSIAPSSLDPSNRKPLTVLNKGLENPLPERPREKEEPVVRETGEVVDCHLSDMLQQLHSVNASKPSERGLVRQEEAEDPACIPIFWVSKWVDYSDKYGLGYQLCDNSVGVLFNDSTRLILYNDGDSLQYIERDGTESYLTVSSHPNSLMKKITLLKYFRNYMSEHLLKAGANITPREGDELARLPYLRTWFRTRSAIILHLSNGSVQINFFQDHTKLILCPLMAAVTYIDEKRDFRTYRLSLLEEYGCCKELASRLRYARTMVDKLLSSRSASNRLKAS
Tau ThT inhib = qHTS for Inhibitors of Tau Fibril Formation, Thioflavin T Binding; Microtubule-associated protein tau (Homo sapiens), P10636; recombinant tau K18 P301L, heparin-induced fibrillization, ThT fluorescence; Potency, µM (titrated, usually from 57.4 µM), for inactives: at the highest dose activity, negative = inhibition, usual class: inhibitors; 2.1% of 270,000 active; note: nearly all actives have a fitted effect of over 55% in size
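Heparin-induced fibrillization of the P301L-mutant K18 repeat-domain fragment of human tau was followed by ThT binding in quantitative high-throughput format.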
Tau fluor cs = Counterscreen qHTS for Inhibitors of Tau Fibril Formation, Fluorescence Polarization | tau K18 P301L Alexa594 fluorescence, heparin fibrillization | Potency, µM (top dose mostly 57.7 µM), for the others: at the highest dose activity change, negative = decrease | 0.93% of 280,000 active | AID 1463, 2008; note: nearly all actives have a fitted effect of over 55% in size
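Human tau K18 P301L (15 uM unlabeled, 0.24 uM Alexa 594-labeled) in 100 mM sodium acetate pH 7 with 20 uM heparin, 6 hr at 37 C. ThT 30 uM added, 1 hr ambient; Alexa 594 FP and total fluorescence read at 555/632 nm.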
VDR inh = Inhibitors of the vitamin D receptor (VDR): qHTS. Vitamin D3 receptor (Homo sapiens), P11473. VDR-SRC2-3 peptide fluorescence polarization, 2 h. Potency, µM, without a hit: max response, negative = inhibition, actives largely listed as inhibitors. 0.93% of 400,000 active. AID 504847, 2011
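VDR–SRC2-3 interaction, FP format. Cmpds 23 nl via pintool, brief spin, 2 h ambient incubation.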
An asterisk follows results filed as active; ? = inconclusive; nt = not tested or not shown; [ ] = remark or other dose. Calls come from the whole dose curve; as a rule, active = well fitted curve in the direction sought with a large enough effect; inconclusive = small, poorly fitted or top-dose-only effect, or another doubt; inactive = no such curve, though single readings can be large; an effect the other way counts as inactive or inconclusive. Unless noted, % is set by controls: 0 for no effect and ±100 for the full control effect; potency is the fitted concentration of half-maximal effect.

SMILES	Sfp PPTase inh	Tau fibril FP	PLK1 PBD inh	Tau ThT inhib	Tau fluor cs	VDR inh
Cc1ccc(OCCN2C(=O)c3ccccc3C2=O)cc1	-17%	-19%	-2%	-11%	-18%	10%
CC1(C(=O)NS(=O)(=O)Cc2ccccc2C(F)(F)F)CCN1C(=O)c1ccco1 (stereo not drawn)	nt	nt	4%	nt	nt	nt
O=C(Nc1cccc(Cl)c1)Nc1nccs1	50µM*	?	2%	0%	?	36%
CCOC(=O)/C=C/C(=O)OCC(=O)Nc1ccc(OC)c(Cl)c1	-8%	3%	?	?	6%	79µM*
Cc1c(NC(=S)/C=C2\N(C)c3ccccc3C2(C)C)c(=O)n(-c2ccccc2)n1C	50µM*	11%	?	?	20%	-9%
COC(=O)c1sc2nc3c(c(-c4cccs4)c2c1N)CCCC3	79µM*	11%	-13%	-13%	-2%	16%
COc1ccc(F)cc1-c1cc(NC=O)c2ncc(-c3cccc(C(F)(F)F)c3)n2c1	nt	nt	1%	nt	nt	nt
Oc1ccc(N=Nc2ccccc2)cc1	9%	nt	5%	nt	nt	0%
Cc1cc(=O)nc2c3ccccc3n(CC(=O)NCCCN3CCOCC3)n12	15%	nt	19µM*	nt	nt	?
CCOc1ccc(C2C(=O)N(C3CCCCCC3)CC(=O)N2CCC2=CCCCC2)cc1OC (stereo not drawn)	nt	1%	nt	-16%	-10%	9%
COc1cccc(C(=O)Nc2ccc3nc(SCC(=O)N4CCOCC4)sc3c2)c1	nt	-14%	nt	-8%	-29%	13%
CC1=C(C(=O)N(C(C)C)C(C)C)CC(CC(=O)NCCN2CCOCC2)C(=O)N1CCCN1CCCC1=O (stereo not drawn)	nt	nt	-8%	nt	nt	nt
O=c1[nH]c2cc3c(cc2cc1CN(Cc1cccs1)Cc1nnnn1Cc1ccco1)OCCO3	20µM*	?	?	?	-26%	?
O=S(=O)(c1ccc(Br)s1)N1CCN(c2ccc(F)cc2)CC1	50µM*	nt	-5%	nt	nt	-13%
Cc1c(Cl)cccc1-n1c(-c2cccnc2)n[nH]c1=S	?	7%	-5%	6%	10%	-8%
COc1cc(/C=C/C(=O)OCC(=O)c2ccc3c(c2)NC(=O)CO3)ccc1OC(F)F	nt	nt	19µM*	nt	nt	?
CCOCCCNC(=O)c1ccc(-n2c(-c3ccccc3)cc3c2CCC(C)C3)cc1 (stereo not drawn)	nt	5µM*	nt	10%	?	13%
O=C(/C=C/c1ccccc1)CCN1CCOCC1	nt	nt	21µM*	nt	nt	40µM*
O=C(CN1C(=O)CC(c2ccccc2)Sc2ccccc21)Nc1cccc(Cl)c1 (stereo not drawn)	nt	?	nt	-1%	-24%	-3%
CC1CCN(c2nc3ccccc3nc2C(F)(F)F)CC1	nt	-6%	nt	3%	-5%	16%
O=C1/C(=C/c2ccco2)SC(=S)N1CCC(=O)N1CCCCC1CCO (stereo not drawn)	50µM*	nt	?	nt	nt	-21%
O=C(CSc1ncnc2sc3c(c12)CCCC3)NC1CCS(=O)(=O)C1 (stereo not drawn)	nt	nt	?	nt	nt	5%
Cc1cccc(CN2C(=O)/C(=C\c3ccc(C(=O)NCCN4CCOCC4)cc3)Sc3ccccc32)c1	?	nt	-15%	nt	nt	-6%
O=C(CSc1ncn[nH]1)c1cccc([N+](=O)[O-])c1	50µM*	?	?	?	-27%	?
Cc1ccc(NC(=O)N2CC=C(c3c[nH]c4ccccc34)CC2)cc1Cl	nt	-10%	nt	6.3µM*	14µM*[quencher]	18%
SMILES	Sfp PPTase inh	Tau fibril FP	PLK1 PBD inh	Tau ThT inhib	Tau fluor cs	VDR inh
Cc1ccc(NC(=S)Nn2cnnc2)c(C)c1	40µM*	nt	nt	nt	nt	nt
O=C1NC2(CCCCC2)C(=O)N1/N=C/c1ccc(O)cc1O	-12%	-11%	21µM*	-5%	-7%	-26%
Cc1ccc(NC(=O)Nc2nnc(N3CCCC3)s2)c(C)c1	nt	0%	nt	2%	4%	16%
Cc1ccc2[nH]c(=O)c(CN(Cc3ccccc3)Cc3nnnn3Cc3ccccc3)cc2c1	nt	nt	nt	nt	nt	-16%
CC(C)(C)c1ccc(C(=O)OCC(=O)Nc2cccc(S(=O)(=O)NC3=NCCC3)c2)cc1	nt	nt	-6%	nt	nt	nt
O=C1OC(c2ccc(Cl)cc2)=C/C1=C/c1cccnc1	-1%	nt	0%	nt	nt	-22%
Cc1ccc(N2C(=O)c3sc4nnc(C)c(=O)n4c3C2=O)cc1	12%	6%	-4%	1%	2%	2%
Cc1cccc(NC(=O)CN2C(=O)C(c3ccc(F)cc3)=NC23CCCCCC3)c1C	nt	-7%	nt	-4%	-8%	-11%
C/C(CC(C)C)=N\NS(=O)(=O)c1ccc(C)c([N+](=O)[O-])c1	12%	-9%	30µM*	-13%	-22%	-21%
C=CCn1ccc(=O)nc1SC	nt	nt	-19%	nt	nt	17%
CC1=NN(c2ccc(C)cc2)C(=O)/C1=C\C=C\c1ccccc1	?	?	-28%	7.1µM*	7.9µM*[quencher]	79µM*
O=S(O)CO	2%	nt	nt	nt	nt	-1%
O=C(NNc1nc2ccccc2s1)Nc1ccc(Cl)c(Cl)c1	56µM*	-16%	-5%	?	?	-19%
COc1ccc(CN2CCN(c3ccccn3)CC2)c(OC)c1	-23%	2%	3%	5%	8%	-3%
C/C(CCc1oc2ccc(Cl)cc2c1-c1ccc(C)o1)=N\O	16µM*	-15%	-18%	?	?	-1%
O=C(Nc1ccc2c(c1)CCCN2C(=O)c1cccs1)c1ccc(F)c(F)c1	nt	-3%	nt	-5%	?	12%
Cc1cccc(OC(=O)c2cncc(Br)c2)c1	-7%	-5%	27µM*	-14%	-12%	-16%
Cc1ccc(-c2nnc(Nc3ccc(C(=O)N(C)C)cc3)c3ccccc23)cc1S(=O)(=O)N(C)C	nt	-6%	nt	-3%	-18%	-19%
Cc1cc(Nc2cccc(C(F)(F)F)c2)nc2ccc(NC(=O)c3cccnc3)cc12	nt	?	nt	-17%	8.9µM*[quencher]	-1%
S=C1Nc2ccccc2CS1	nt	nt	-15%	nt	nt	nt

Screening data (PubChem)
